This is a sample that favours compounds with a hit; in the whole collection about 7.5% have one here.
NPC1 promoter act: activators of NPC1 promoter; Huh7 NPC1 promoter luciferase reporter, 24 h; Potency, µM (series often up to 9.22 µM), for inactives: top-dose activation, actives largely listed as activators; 2.4% of 320,000 active; further: % of control where 0% means no effect; nearly all actives have a fitted effect of over 60% in size
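Stably transfected Huh7 (NPC1 promoter→luciferase), 1500 cells/well in Opti-MEM + 10% FBS, 2 h settle, then compound 24 h at 37 °C. Luminescence after 10 min with Amplite reagent.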
SMN2 splice enh: increases expression of the SMN2 splice variant | HEK293 SMN2-luciferase splicing reporter, luminescence, 30-36 h | Potency, µM (doses to about 46.1 µM), inactives show at the top dose activity change, positive = activation, actives largely listed as activators | 2.8% of 210,000 active | AID 1458; further: % of control where 0% means no effect; nearly all actives have a fitted effect of over 55% in size
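HEK293 cells carry an SMN2 minigene-luciferase reporter in which exon 7 inclusion puts luciferase in frame. Cells were seeded at 2000 cells/well, attached for 10-12 hours, then exposed to compounds for 30-36 hours at 37C before ONE-Glo luminescence.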
Luc counter: counter-screen: inhibitors of Kinase-Glo firefly luciferase; Q27757; 0.28% of 200,000 active; Kinase-Glo luciferase, ATP luminescence, 8 min; Potency, µM (top dose mostly 38.3 µM), for inactives: top-dose activity change, negative = inhibition, hits mostly inhibitors; further: on the % scale 0 is the no-effect control and ±100 the full control effect; nearly all actives have a fitted effect of over 60% in size
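Kinase-Glo luciferase light output from ATP and luciferin was measured with 10 uM ATP, within the enzyme's linear range. Buffer: 50 mM imidazole pH 7.2, 50 mM KCl, 7 mM MgCl2, 0.01% Tween 20, 0.05% BSA; luminescence read after 8 min at ambient temperature.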
ELG1 genotox: genotoxicity induction in ELG1-luciferase HEK293T cells | HEK293T ELG1-luciferase reporter, luminescence, 16 h | Potency, µM (highest dose often 46 µM), for inactives: top-dose activity change, positive = activation, usual class: activators | 1.3% of 330,000 active; further: % of control where 0% means no effect; nearly all actives have a fitted effect of over 60% in size
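After overnight (16 hr) compound treatment at 37 °C, ELG1-luciferase HEK293T cells were lysed with ONE-Glo; luminescence quantified 30 min later at room temperature.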
Rab9 promoter act: Rab9 promoter activation; Huh7 Rab9 promoter-luciferase reporter, luminescence, 24 h; Potency, µM (titrated, usually from 9.22 µM), for inactives: top-dose activation, negative = inhibition, most hits filed as activators; 2.8% of 320,000 active; AID 485297; further: % of control where 0% means no effect; nearly all actives have a fitted effect of over 60% in size
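Huh7 reporter line, Rab9 promoter upstream of luciferase. Compound exposure 24 h at 37 °C in reduced-serum medium with 10% FBS. Read-out: luminescence.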
FLuc counter: firefly luciferase modulation, counter-screen for miR-21 project; P08659; purified FLuc, Km substrates, luminescence inhibition; Potency, µM (series often up to 57.5 µM), for the others: at the highest dose activity change, negative = inhibition, most hits filed as inhibitors; 6.9% of 360,000 active;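 further: plate controls were vehicle for no effect and reference inhibitor for full effect; nearly all actives have a fitted effect of over 55% in size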
Target sequence (P08659 whole entry, looked up): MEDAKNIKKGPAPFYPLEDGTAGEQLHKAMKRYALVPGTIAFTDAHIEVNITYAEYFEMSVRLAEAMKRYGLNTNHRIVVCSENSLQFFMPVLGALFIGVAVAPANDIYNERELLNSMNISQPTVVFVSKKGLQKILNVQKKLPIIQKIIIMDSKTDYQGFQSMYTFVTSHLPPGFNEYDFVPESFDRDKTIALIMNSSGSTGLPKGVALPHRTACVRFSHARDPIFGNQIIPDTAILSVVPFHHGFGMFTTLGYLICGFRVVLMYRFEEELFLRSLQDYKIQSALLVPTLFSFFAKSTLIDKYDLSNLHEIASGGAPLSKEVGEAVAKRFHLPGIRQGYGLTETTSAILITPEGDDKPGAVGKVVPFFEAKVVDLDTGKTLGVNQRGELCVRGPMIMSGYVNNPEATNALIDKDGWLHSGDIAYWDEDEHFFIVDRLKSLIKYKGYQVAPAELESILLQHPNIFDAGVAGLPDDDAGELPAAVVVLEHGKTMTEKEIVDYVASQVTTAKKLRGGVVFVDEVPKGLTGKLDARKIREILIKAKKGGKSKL
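Biochemical qHTS of compounds, final roughly 60 µM downward over six points, against 10 nM purified firefly luciferase using Km concentrations of substrates (10 uM D-luciferin, 10 uM ATP) in Tris acetate pH 7.5 buffer; luminescence output.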
Active calls of the source: *; ? = inconclusive; · = no result shown; [ ] = remark or other dose. The call rests on the fitted dose curve; in most records, active means well fitted curve in the direction sought with a large enough effect; inconclusive means small, poorly fitted or top-dose-only effect, or another doubt; inactive means no such curve, though single readings can be large; an effect the other way counts as inactive or inconclusive. Potency means the concentration at half of the fitted maximal effect.

SMILES | NPC1 promoter act | SMN2 splice enh | Luc counter | ELG1 genotox | Rab9 promoter act | FLuc counter
Nc1cc(=O)[nH]c(SCC(=O)N2CCC(Cc3ccccc3)CC2)n1 | -1% | · | · | -6% | -1% | ·
COc1ccc2c(c1)CCc1c(C(=O)Nc3ccc(C#N)cc3)noc1-2 | · | 18% | · | · | · | -2%
C/C(CCC(C)C)=N\Nc1cc(C)c2ccccc2n1 | -9% | 2% | -2% | -1% | 4% | 12µM*
CNC(=O)COC(=O)/C=C/c1cn(-c2ccccc2)nc1-c1ccc(C)o1 | -1% | · | · | 0% | -2% | 15µM*
Nn1c(SCc2ccccc2)nnc1-c1ccco1 | 0% | 27% | -2% | ? | -5% | -13%
COc1cc(OC)c(-c2nc3ccccc3s2)cc1OC | 10% | · | -2% | -4% | 9% | 12µM*
Cc1ccccc1OCC(=O)Nc1ccc(C(=O)OCc2cc(=O)n3c(C)csc3n2)cc1 | · | · | · | · | · | 0%
COc1cc(/C=N/NC(=O)c2ccccn2)cc2c1OCO2 | ? | 11µM* | -8% | ? | ? | 24µM*
O=C(COC(=O)c1c2c(nc3ccccc13)CCCCC2)c1ccc(Cl)s1 | 1% | 1% | 3% | -9% | 13% | 13µM*
Cn1c2ccccc2c(=O)c2cc(C#Cc3cccc(N)c3)ccc21 | 0% | · | · | ? | -1% | 4.8µM*
CC(Oc1ccccc1)C(=O)Nc1nc2ccc(S(N)(=O)=O)cc2s1 (stereo not given) | · | · | · | · | · | -13%
COCCn1c(=S)[nH]c2sc3c(c2c1=O)CCCC3 | -1% | · | · | -8% | 3% | -12%
COc1ccccc1C(=O)Nc1nc(-c2cccs2)c(NC(C)=O)s1 | 19% | ? | -6% | 9.2µM* | ? | 0.76µM*
Cc1ccc(C)c(NC(=O)CCc2c(C)nn(-c3ccc(N4CCCCC4)nn3)c2C)c1 | -2% | · | · | 0%[9.26 µM] | 5% | ?
COc1ccc(-c2nc(NC(C)=O)sc2-c2ccc(OC)cc2)cc1 | 2% | -1% | 5% | 8% | 0% | 0%
CCC(=O)Nc1cc(-c2cc3ccccc3oc2=O)ccc1OC | ? | 1.1µM* | -2% | ? | 0.79µM* | -3%
O=C(Nc1nnc(SCc2ccc(Cl)cc2)s1)c1ccco1 | -5% | -14% | -3% | 1% | 3% | 0%
CCOC(=O)N1CCN(S(=O)(=O)c2ccc(C(=O)Nc3ccc4c(c3)C(=O)NC4=O)cc2)CC1 | -1% | 11% | -2% | 8% | -1% | -1%
COc1ccc(Br)cc1C(=O)Nc1ccc(O)cc1 | 7% | 28µM* | 5% | 15% | 2% | ?
CN1CCN(c2nc(-c3cccc([N+](=O)[O-])c3)nc3ccccc23)CC1 | -2% | · | · | -6% | -2% | 0%
CC(C)c1ccc(NC(=O)c2csnn2)cc1 | 1.6µM* | ? | -16% | 1.2µM* | 1.8µM* | 2.1µM*
Cc1ccccc1NC(=O)/C(C#N)=C/c1ccc(-c2ccc(Cl)c(C(=O)O)c2)o1 | 2.8µM* | · | · | 12% | 3.2µM* | 19µM*
CCOc1ccc(Nc2nc3ccccc3n3c(CC)nnc23)cc1 | · | 9% | · | · | · | ?
Cc1nc2cc3nc(C)sc3cc2s1 | ? | ? | -16% | ? | 4µM* | 12µM*
CC(=O)c1c(C)[nH]c(C(=O)Nc2nc(-c3ccc(Cl)cc3)cs2)c1C | -2% | -45% | 0% | -13% | -3% | -7%
SMILES | NPC1 promoter act | SMN2 splice enh | Luc counter | ELG1 genotox | Rab9 promoter act | FLuc counter
COc1ccc(/C=C2\Sc3ccc(C(=O)N4CCOCC4)cc3N(C)C2=O)cc1 | 2% | · | · | -1% | 0% | 15µM*
COc1ccc(-c2cc(-c3n[nH]c(=S)n3-c3ccccc3OC)[nH]n2)cc1 | 0% | 16% | 1% | 8% | -1% | ?
COc1ccc2c(c1)CC/C(=C\c1ccc(C)o1)C2=O | 2.5µM* | · | · | ? | 2.8µM* | 2.4µM*
CCOc1ccc(CNC(=O)c2ccc3c(c2)nc2n3CCOC2)cc1 | · | · | · | · | · | -13%
COc1cn(-c2ccccc2)nc1C(=O)Nc1ccc(C)cc1Cl | 1% | · | · | 27% | 14% | 6.7µM*
COc1ccc2c(CC(=O)Nc3ccc(OC)c(S(=O)(=O)N4CCOCC4)c3)coc2c1 | 2% | 3% | -4% | 14% | -1% | 17µM*
O=C(N/N=C\c1ccc(Sc2ccccn2)o1)c1cccc(F)c1 | 2% | ? | -3% | 1% | -9% | -17%
Cc1cccc(C)c1N(C(=O)c1ccco1)C(C(=O)NC1CCCC1)c1ccncc1 (stereo not given) | -3% | · | · | -3% | 0% | 1%
O=C(Cc1ccc(Br)cc1)OCC(=O)c1ccc2c(c1)OCCO2 | -4% | 16% | -1% | 4% | -2% | 17µM*
CC(NC(=O)CCNS(=O)(=O)c1cccc2nonc12)c1ccccc1 (stereo not given) | 1% | · | · | -2% | 3% | -1%
CCSc1cc(C)nc2c(-c3ccc(Cl)cc3)c(C)nn12 | -3% | -12% | -5% | 1% | -1% | -1%
O=C(Nc1ccc(Br)cc1)c1cc(-c2ccncc2)nc2ccccc12 | · | · | · | -2% | · | ·
Nc1nc(NC(=O)c2ccc(Cl)cc2)nn1-c1ccccc1 | 8% | 17% | 0% | -3% | 10% | 19µM*
O=C(O)Cc1ccc2sc(-c3ccccc3)nc2c1 | 14% | 21% | ? | 8% | 21% | 19µM*
COC(=O)c1ccc2[nH]c(CO)c(-c3ccccc3)c2c1 | 3% | · | · | 9% | -6% | -10%
COc1ccc(NC(=O)C(C)n2nnc3sc(-c4ccccc4)cc3c2=O)cc1Cl (stereo not given) | · | -1% | · | · | · | 6µM*
O=C(CSc1nnc(-c2cccc(Cl)c2)o1)Nc1ccc2c(c1)OCCO2 | 3.5µM* | 11µM* | 1% | 21µM* | 2.8µM* | -5%
CCC(=O)Nc1ccc(NC(=O)c2cccc3c(Br)cccc23)cc1 | 3% | · | · | 7% | 7% | -3%
Cc1ccc(C2=NN(CC(=O)NC(C)c3ccccc3)C(=O)CC2)cc1 (stereo not given) | · | · | · | · | · | -1%
CC(C)(C)c1ccc(S(=O)(=O)NNC(=O)c2cc3ccccc3[nH]2)cc1 | 14% | · | · | ? | 12% | 13µM*
CC(=O)c1cccc(NC(=O)N2CCC(c3ccc(C)cc3)C2)c1 (stereo not given) | ? | · | · | 3% | 15% | 17µM*
Cc1cc(OC(C)C(=O)Nc2c(C(=O)c3ccc(F)cc3)oc3ccccc23)ccc1Cl (stereo not given) | · | -3% | · | · | · | -1%
Cc1ccc(C(C)C)cc1OCC(=O)Nc1ccc(N2CCCCC2)cc1 | -4% | · | · | -6% | 1% | ?
O=C(Nc1cc(F)ccc1F)C1CCN(c2nc3ccccc3n3cccc23)CC1 | · | · | · | · | · | 2%
Cc1c(NC(=S)NC(=O)Cc2ccccc2)cccc1C(=O)O | 1% | 21% | 4% | 8% | 16% | ?

Compound activity (PubChem BioAssay)
